# In PubChem BioAssay (NCATS):
# Inconclusive results are not listed. Entries that show only a call come without a potency. A number with no mark means an inactive call. Active and inactive are the calls of the source. The call rests on the fitted dose curve; in most records, active means well fitted cell-killing curve with a large enough effect; inconclusive means small, poorly fitted or top-dose-only effect, or effect the other way; inactive means flat fitted curve, though single readings scatter.
# Columns and labels:
# Assay in all cases: Primary qHTS to identify gynecologic anti-cancer compounds using libraries of approved drugs and bioactive compounds (AID 1345084); further: nearly all actives have a fitted effect of over 55% in size
# [1] = tested on: C33A; conditions: Gynecologic cancer cell panel viability, ATPlite luminescence, 48 h; series mostly up to 57.5 µM
# In short: (§1)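 48 h compound exposure at 37 C, 5% CO2; five-point qHTS. ATPlite luminescence readout of cell ATP.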
# [2] = tested on: CAOV3; conditions: Gynecologic cancer cell panel viability, ATPlite luminescence, 48 h; series mostly up to 57.5 µM
# In short: as §1
# [3] = tested on: CASKI; conditions: Gynecologic cancer cell panel viability, ATPlite luminescence, 48 h; series mostly up to 57.5 µM
# In short: as §1
# [4] = tested on: Es-2; conditions: Gynecologic cancer cell panel viability, ATPlite luminescence, 48 h; series mostly up to 57.5 µM
# In short: as §1
# [5] = tested on: HeLa; conditions: Gynecologic cancer cell panel viability, ATPlite luminescence, 48 h; series mostly up to 57.5 µM
# In short: as §1
# [6] = tested on: Hek293T; conditions: Gynecologic cancer cell panel viability, ATPlite luminescence, 48 h, control line for the selectivity index; series mostly up to 57.5 µM
# In short: as §1
# [7] = tested on: JEG-3; conditions: Gynecologic cancer cell panel viability, ATPlite luminescence, 48 h; series mostly up to 57.5 µM
# In short: as §1
# [8] = tested on: OV90; conditions: Gynecologic cancer cell panel viability, ATPlite luminescence, 48 h; series mostly up to 57.5 µM
# In short: as §1
# [9] = tested on: PA-1; conditions: Gynecologic cancer cell panel viability, ATPlite luminescence, 48 h; series mostly up to 57.5 µM
# In short: as §1
# [10] = tested on: SKOV3; conditions: Gynecologic cancer cell panel viability, ATPlite luminescence, 48 h; series mostly up to 57.5 µM
# In short: as §1
# [11] = tested on: Tov-21-G; conditions: Gynecologic cancer cell panel viability, ATPlite luminescence, 48 h; series mostly up to 57.5 µM
# In short: as §1
# [12] = tested on: Tov112D; conditions: Gynecologic cancer cell panel viability, ATPlite luminescence, 48 h; series mostly up to 57.5 µM
# In short: as §1
# Potency means the concentration at half of the fitted maximal effect.
compound,measurement,setting,value
C/C=C(\C)C(=O)OCC1OC(OC2OC(CO)C(O)C(O)C2O)C(O)C(O)C1O (configuration not stated),Potency,[1],inactive
same,Potency,[2],inactive
same,outcome,[3],inactive
same,Potency,[4],inactive
same,Potency,[5],inactive
same,Potency,[6],inactive
same,Potency,[7],inactive
same,Potency,[8],inactive
same,Potency,[9],inactive
same,Potency,[10],inactive
same,Potency,[11],inactive
same,Potency,[12],inactive
CC(=O)O[C@H]1C[C@@H](O)C(C)(C)C2C[C@@H](OC(C)=O)[C@@]3(C)C4=CCC(C(CO)CC(O)C5OC5(C)C)[C@]4(C)CCC3[C@]21C (some centres not stated),Potency,[1],inactive
same,Potency,[2],inactive
same,outcome,[3],inactive
same,Potency,[4],inactive
same,Potency,[5],inactive
same,Potency,[6],inactive
same,Potency,[7],inactive
same,Potency,[8],inactive
same,Potency,[9],inactive
same,Potency,[10],inactive
same,Potency,[11],inactive
same,Potency,[12],inactive
CC(C)C[C@H](NC(=O)[C@@H]1O[C@H]1C(=O)O)C(=O)NCCCCN=C(N)N,Potency,[1],inactive
same,Potency,[2],inactive
same,outcome,[3],inactive
same,Potency,[4],inactive
same,Potency,[5],inactive
same,Potency,[6],inactive
same,Potency,[7],inactive
same,Potency,[8],28.2 µM (active)
same,Potency,[9],inactive
same,Potency,[10],inactive
same,Potency,[11],inactive
same,Potency,[12],inactive
C[C@@H]1O[C@@H](O[C@H]2[C@H](O[C@H]3[C@H](O[C@H]4CC[C@@]5(C)C(CC[C@]6(C)C5CC=C5[C@@H]7CC(C)(C)C[C@@H](O)[C@]7(C)CC[C@]56C)C4(C)C)O[C@H](C(=O)O)[C@@H](O)[C@@H]3O)O[C@H](C(=O)O)[C@H](O)[C@@H]2O)[C@H](O)[C@H](O)[C@H]1O (some centres not stated),"activity change, negative = cytotoxicity",[1],-4.31% [at 11.6 µM]
same,"activity change, negative = cytotoxicity",[2],-1.54% [at 11.6 µM]
same,"activity change, negative = cytotoxicity",[3],12.7% [at 11.6 µM]
same,"activity change, negative = cytotoxicity",[4],-10.8% [at 11.6 µM]
same,"activity change, negative = cytotoxicity",[5],5.18% [at 11.6 µM]
same,"activity change, negative = cytotoxicity",[6],6.67% [at 11.6 µM]
same,"activity change, negative = cytotoxicity",[7],-0.21% [at 11.6 µM]
same,"activity change, negative = cytotoxicity",[8],9.77% [at 11.6 µM]
same,"activity change, negative = cytotoxicity",[9],12.6% [at 11.6 µM]
same,"activity change, negative = cytotoxicity",[10],6.58% [at 11.6 µM]
same,"activity change, negative = cytotoxicity",[11],9.44% [at 11.6 µM]
same,"activity change, negative = cytotoxicity",[12],4.96% [at 11.6 µM]
CC(=O)OCC1=C[C@@H]2OC(=O)C3=CO[C@@H](O[C@@H]4O[C@H](CO)[C@@H](O)[C@H](O)[C@H]4O)[C@H]1[C@@H]32,Potency,[1],inactive
same,Potency,[2],inactive
same,outcome,[3],inactive
same,Potency,[4],inactive
same,Potency,[5],inactive
same,Potency,[6],inactive
same,Potency,[7],inactive
same,Potency,[8],inactive
same,Potency,[9],inactive
same,Potency,[10],inactive
same,Potency,[11],inactive
same,Potency,[12],inactive
CC(CC(C)O[C@@H]1O[C@H](CO)[C@@H](O)[C@H](O)[C@H]1O)OC(=O)/C=C/c1ccc(O)cc1 (some centres not stated),Potency,[1],inactive
same,Potency,[2],inactive
same,outcome,[3],inactive
same,Potency,[4],inactive
same,Potency,[5],inactive
same,Potency,[6],inactive
same,Potency,[7],inactive
same,Potency,[8],inactive
same,Potency,[9],inactive
same,Potency,[10],inactive
same,Potency,[11],inactive
same,Potency,[12],inactive
CC1OC(O[C@H]2CC[C@@]3(C)C(CC[C@]4(C)C3CC=C3C5CC(C)(C)CC[C@]5(C(=O)OC5OC(CO)C(OC6OCC(OC7OCC(O)C(O)C7O)C(O)C6O)C(O)C5O)CC[C@]34C)C2(C)C)C(O)C(O)C1OC1OC(CO)C(O)C(OC2OC(CO)C(O)C(O)C2O)C1O (some centres not stated),"activity change, negative = cytotoxicity",[1],-11.5% [at 6.55 µM]
same,"activity change, negative = cytotoxicity",[2],2.33% [at 6.55 µM]
same,"activity change, negative = cytotoxicity",[3],-4.77% [at 6.55 µM]
same,"activity change, negative = cytotoxicity",[4],-1.46% [at 6.55 µM]
same,"activity change, negative = cytotoxicity",[5],1.79% [at 6.55 µM]
same,"activity change, negative = cytotoxicity",[6],-4.99% [at 6.55 µM]
same,"activity change, negative = cytotoxicity",[7],-5.08% [at 6.55 µM]
same,"activity change, negative = cytotoxicity",[8],-14.5% [at 6.55 µM]
same,"activity change, negative = cytotoxicity",[9],-1.37% [at 6.55 µM]
same,"activity change, negative = cytotoxicity",[10],3.95% [at 6.55 µM]
same,"activity change, negative = cytotoxicity",[11],-4.11% [at 6.55 µM]
same,"activity change, negative = cytotoxicity",[12],-3.05% [at 6.55 µM]
On1ncc(C2CCNCC2)c1-c1cccc(-c2ccccc2)c1,Potency,[1],inactive
same,Potency,[2],inactive
same,outcome,[3],inactive
same,Potency,[4],inactive
same,Potency,[5],inactive
same,Potency,[6],inactive
same,Potency,[7],inactive
same,Potency,[8],inactive
same,Potency,[9],inactive
same,Potency,[10],inactive
same,Potency,[11],inactive
same,Potency,[12],inactive
CC1(C)CCC[C@@]2(C)[C@H]1[C@H](O)C=C(CO)[C@]2(O)CO,Potency,[1],inactive
same,Potency,[2],inactive
same,outcome,[3],inactive
same,Potency,[4],inactive
same,Potency,[5],inactive
same,Potency,[6],inactive
same,Potency,[7],inactive
same,Potency,[8],inactive
same,Potency,[9],inactive
same,Potency,[10],inactive
same,Potency,[11],inactive
same,Potency,[12],inactive
CC(=O)OC1CC(C(C)(C)O)OC2CCC3(C)OC4=C(C(=O)C=C5C(C)C(OC(C)=O)C6(C)C(C)OC546)C(O)C3C12C (configuration not stated),Potency,[1],inactive
same,Potency,[2],inactive
same,outcome,[3],inactive
same,Potency,[4],inactive
same,Potency,[5],inactive
same,Potency,[6],inactive
same,Potency,[7],inactive
same,Potency,[8],inactive
same,Potency,[9],inactive
same,Potency,[10],inactive
same,Potency,[11],inactive
same,Potency,[12],inactive
C=C1CCC2[C@](C)(CO)CCC[C@@]2(C)[C@@H]1CCC1=CCOC1=O (some centres not stated),Potency,[1],inactive
same,Potency,[2],inactive
same,outcome,[3],inactive
same,Potency,[4],inactive
same,Potency,[5],inactive
same,Potency,[6],inactive
same,Potency,[7],inactive
same,Potency,[8],inactive
same,Potency,[9],inactive
same,Potency,[10],inactive
same,Potency,[11],inactive
same,Potency,[12],inactive
CC1CC(=O)[C@]2(O)C(C(=O)OCCc3ccc(O)cc3)=CO[C@@H](O[C@@H]3O[C@H](CO)[C@@H](O)[C@H](O)[C@H]3O)[C@H]12 (some centres not stated),Potency,[1],inactive
same,Potency,[2],inactive
same,outcome,[3],inactive
same,Potency,[4],inactive
same,Potency,[5],inactive
same,Potency,[6],inactive
same,Potency,[7],inactive
same,Potency,[8],inactive
same,Potency,[9],inactive
same,Potency,[10],inactive
same,Potency,[11],inactive
same,Potency,[12],inactive
O=C(NCC(=O)N1CCCC1)Nc1ccc2ccccc2c1,Potency,[1],inactive
same,Potency,[2],inactive
same,outcome,[3],inactive
same,Potency,[4],inactive
same,Potency,[5],inactive
same,Potency,[6],inactive
same,Potency,[7],inactive
same,Potency,[8],inactive
same,Potency,[9],inactive
same,Potency,[10],inactive
same,Potency,[11],inactive
same,Potency,[12],inactive
COC(=O)C1=C[C@@H](O)[C@@H](O)[C@H](O[C@@H]2O[C@H](CO)[C@@H](O)[C@H](O)[C@H]2OC(=O)/C=C/c2ccccc2)C1,Potency,[1],inactive
same,Potency,[2],inactive
same,outcome,[3],inactive
same,Potency,[4],inactive
same,Potency,[5],inactive
same,Potency,[6],inactive
same,Potency,[7],inactive
same,Potency,[8],inactive
same,Potency,[9],inactive
same,Potency,[10],inactive
same,Potency,[11],inactive
same,Potency,[12],inactive
CC1OC(OC2C(OC3C(O[C@H]4CC[C@@]5(C)C(CC[C@]6(C)C5C(=O)CC5=C7CC(C)(C)CC(O)[C@]7(C)CC[C@]56C)C4(C)C)OC(C(=O)O)C(O)C3O)OCC(O)C2O)C(O)C(O)C1O (some centres not stated),"activity change, negative = cytotoxicity",[1],2.35% [at 11.6 µM]
same,"activity change, negative = cytotoxicity",[2],18.5% [at 11.6 µM]
same,"activity change, negative = cytotoxicity",[3],14.8% [at 11.6 µM]
same,"activity change, negative = cytotoxicity",[4],-7.45% [at 11.6 µM]
same,"activity change, negative = cytotoxicity",[5],0.531% [at 11.6 µM]
same,"activity change, negative = cytotoxicity",[6],-3% [at 11.6 µM]
same,"activity change, negative = cytotoxicity",[7],-0.413% [at 11.6 µM]
same,"activity change, negative = cytotoxicity",[8],-4.22% [at 11.6 µM]
same,"activity change, negative = cytotoxicity",[9],14.2% [at 11.6 µM]
same,"activity change, negative = cytotoxicity",[10],29.3% [at 11.6 µM]
same,"activity change, negative = cytotoxicity",[11],4.68% [at 11.6 µM]
same,"activity change, negative = cytotoxicity",[12],3.63% [at 11.6 µM]
C=C1CC23CC1CCC2C12OC(=O)C(C)(C(O)CC1O)C2C3C(=O)O (configuration not stated),Potency,[1],inactive
same,Potency,[2],inactive
same,outcome,[3],inactive
same,Potency,[4],inactive
same,Potency,[5],inactive
same,Potency,[6],inactive
same,Potency,[7],inactive
same,Potency,[8],inactive
same,Potency,[9],inactive
same,Potency,[10],inactive
same,Potency,[11],inactive
same,Potency,[12],inactive
